Compounds with a hit are over-represented: about 3.1% of the library has one in this group of screens.
UHRF1 MBD2 ctr: blocks human UHRF1 binding to methylated DNA; inhibition, % at 4.4 µM; Q96T88; 370,000 tested, 0.75% active; UHRF1 binding to methylated oligo, TR-FRET; AID 687016; in the data active = inhibition above about 21%;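 note: UHRF1 SRA domain binding a hemimethylated CpG hairpin DNA probe; 0% = median of test compound wells and 100% = reference inhibitor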
LEDGF integ inh: blocks HIV-1 LEDGF/p75-dependent DNA integration; inhibition, % at 3.7 µM; AID 743269; TR-FRET IN-LEDGF/p75 DNA integration, Eu/Cy5; 370,000 tested, 0.64% active;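 active = inhibition above the screen-wide mean plus 3 SD, cut at about 13% in these data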;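 note: signal is the Cy5 over europium emission ratio at 671 and 618 nm; 0% = plate median of compound wells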
KLK7 zymogen act: activates the human kallikrein-7 zymogen | P49862 | purified proKLK7, EDANS-DABCYL substrate fluorescence; 100% is mature enzyme control, 0% vehicle | activation, % at 7 µM | 370,000 tested, 0.9% active;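 active = activation above the mean of all tested compounds plus 3 SD, computed per campaign excluding outliers beyond control limits, cut at about 13% in these data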
Target sequence (P49862 whole entry, looked up): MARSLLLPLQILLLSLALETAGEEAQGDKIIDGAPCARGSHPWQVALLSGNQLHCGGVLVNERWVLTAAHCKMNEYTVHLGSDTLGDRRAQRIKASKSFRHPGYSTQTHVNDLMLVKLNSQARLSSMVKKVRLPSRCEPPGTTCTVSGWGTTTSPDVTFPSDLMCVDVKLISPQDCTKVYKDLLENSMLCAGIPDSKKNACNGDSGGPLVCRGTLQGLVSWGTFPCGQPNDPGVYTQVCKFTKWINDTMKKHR
MBD2 DNA inh: blocks human MBD2 binding to methylated DNA; TR-FRET, MBD2 binding to methylated oligonucleotide; inhibition, % at 4.4 µM; 370,000 tested, 0.31% active; AID 686964; in the data active = inhibition above about 13%
Neddylation inh: inhibitors of human cullin neddylation; P61081+Q13564; TR-FRET cullin neddylation, biochemical; calls only at 25 µM; 360,000 tested, 0.58% active; AID 651699; in the data active = inhibition above about 36%
Rin1 Abl inh: inhibitors of human Rin1-Abl protein interaction; AID 588664; 360,000 tested, 0.4% active; TR-FRET Rin1/Abl binding, biochemical; inhibition, % at 7.35 µM; P00519+Q13671; in the data active = inhibition above about 5%, passing the limit was not always enough
Neddyl conf: confirmation of human cullin neddylation inhibitors; calls only at 25 µM; 1,800 tested, 13% active; shares compounds with Neddylation inh; TR-FRET cullin neddylation biochemical assay; in the data active = inhibition above about 40%;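 note: neddylation substrate is the cullin 1 ring ligase complex with SKP2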
The depositor's hits bear a star; i = inactive; . = not tested or not shown; + = active, no number.

SMILES | UHRF1 MBD2 ctr | LEDGF integ inh | KLK7 zymogen act | MBD2 DNA inh | Neddylation inh | Rin1 Abl inh | Neddyl conf
COc1cccc(/C=C/C(=O)OCC(=O)c2ccc[nH]2)c1 | -1 | 3 | 6 | -2 | + | -6 | i
Cc1ccc(SC2CCN(C(=O)C3CCC(=O)N(C4CC4)C3)CC2)cc1 (stereo not drawn) | 22* | 2 | 0 | 7 | i | -2 | .
CC1OC23CCCCC2C(C#N)(C(=N)O3)C1(C#N)C#N (stereo not drawn) | 3 | -2 | 7 | 2 | i | -1 | .
O=C(Cc1ccc([N+](=O)[O-])cc1)NCc1cccnc1 | 2 | -2 | 0 | 6 | i | 1 | .
CC(=O)Nc1ccc(NC(=O)COC(=O)c2n[nH]c3ccccc23)cc1 | 32* | 0 | 1 | -2 | i | 3 | .
CC(/C=N/NC(=O)c1ccc(CN2c3cccc4cccc(c34)S2(=O)=O)cc1)c1ccccc1 (stereo not drawn) | -1 | 1 | -1 | -3 | . | -1 | .
CC(NC(=S)Nc1ccc([N+](=O)[O-])cc1)c1ccncc1 (stereo not drawn) | 46* | -6 | 0 | 2 | i | 1 | .
O=c1oc2ccccc2cc1-c1nnc(NCc2ccco2)s1 | -6 | -5 | -20 | -2 | + | 1 | i
COc1ccccc1[N+](=O)[O-] | 2 | -6 | 0 | 3 | i | 3 | .
CCc1nccn1CC(=O)c1ccc(O)c(O)c1 | 13 | 1 | . | 4 | . | . | .
COc1cccc(N(C(=O)c2snc(C(N)=O)c2N)C(C(=O)NCC2CCCO2)c2ccc(F)cc2)c1 (stereo not drawn) | 0 | -1 | -1 | 1 | + | -3 | i
CN(C)c1oc(-c2ccccc2Cl)nc1C#N | -2 | 2 | 1 | 2 | + | -6 | i
NC(=O)c1cccc(N=Cc2cc(Cl)cc(Cl)c2O)c1 | -2 | -1 | 0 | -2 | + | 0 | i
COc1cc2c(cc1O)C(Cc1ccc(O)cc1)[N+](C)([O-])CC2 (stereo not drawn) | 0 | 2 | 0 | 5 | i | 0 | .
COc1ccc(C2=NOC(C(=O)Nc3c(C)n(C)n(-c4ccccc4)c3=O)C2)cc1 (stereo not drawn) | 5 | -5 | 0 | 4 | i | 0 | .
O=C(Nc1ccccc1)c1cccc(C(=O)Nc2ccccc2)n1 | -1 | -2 | 1 | 1 | + | 2 | i
CCOC(=O)C1=C(C)NC(C)=C(C(=O)OCC)C1C(=O)OCC(=O)N(C)Cc1ccccc1 | 1 | 0 | 0 | 10 | + | 3 | i
CCCCOC(=O)Nc1ccc(S(=O)(=O)Nc2onc(C)c2C)cc1 | 21* | -3 | 0 | -2 | i | -2 | .
COC(=O)C1=C(CCc2ccccc2)NC(=O)NC1c1ccc(C#N)cc1 (stereo not drawn) | 1 | 2 | 0 | 0 | i | 3 | .
COc1ccc(C2C(C(=O)N3CCN(c4ccccc4C)CC3)CC(=O)N2c2ccc(OC)cc2)cc1 (stereo not drawn) | 1 | 2 | 0 | -3 | . | . | .
O=C(COc1ccc2c3c(c(=O)oc2c1)CCCC3)NCCN1CCOCC1 | . | . | . | . | + | -1 | i
CN(C)c1cccc(C(=O)n2cc(C(=O)c3cc(F)ccc3O)cn2)c1 | -3 | 0 | 1 | -3 | . | 0 | .
O=C(Nc1ccc(Oc2ccsc2C(=O)O)cc1)c1ccccc1 | 6 | -1 | 0 | -2 | i | 0 | .
C[C@H]1[C@H](NC(=O)c2ccc(Cl)c(C(F)(F)F)c2)CC[C@@]23CCCN2C(=O)CCC[C@@H]13 | -2 | 0 | . | -1 | . | . | .
O=C(Nc1nc(-c2ccc(Br)cc2)cs1)c1cccnc1 | 4 | 1 | 0 | -5 | i | -4 | .
SMILES | UHRF1 MBD2 ctr | LEDGF integ inh | KLK7 zymogen act | MBD2 DNA inh | Neddylation inh | Rin1 Abl inh | Neddyl conf
CCOC(=O)c1cc2c(=O)n3cccc(C)c3nc2n(CCCOC)c1=NC(=O)c1cccnc1 | 0 | 0 | 9 | 1 | . | -4 | .
Cc1nc2c(C#N)cnn2c2c1CCN2CC1CCCO1 (stereo not drawn) | 2 | 2 | 6 | 6 | + | 1 | i
CC(=O)c1ccc(-c2ccc(C(=O)N3CCN(c4ccc(F)cc4)CC3)o2)cc1 | -1 | -1 | 1 | -2 | i | 2 | .
Cc1ccn2c(=O)c(C(=O)NCCCN3CCCCC3C)c(O)nc2c1 (stereo not drawn) | . | . | . | . | + | 2 | i
CC(C)CCNC(=O)c1cnn2c(C(F)(F)F)cc(-c3ccco3)nc12 | 2 | 2 | -1 | -8 | i | -6 | .
O=C1C=C(c2c(O)ccc3ccccc23)c2ccccc2C1=O | 3 | -2 | 0 | -2 | i | 6 | .
COc1ccccc1Cc1c(-c2ccc(Cl)cc2)nc2ccc(C)cn12 | 21* | -1 | -2 | 5 | . | . | .
COC(=O)CNC(=O)COc1ccccc1 | 2 | 1 | 0 | -4 | i | 0 | .
C[C@H](CO)N1C[C@H](C)[C@H](CN(C)C(=O)c2ccccn2)Oc2cc(C#Cc3ccc(F)cc3)ccc2S1(=O)=O | 18 | -1 | 0 | 4 | i | -2 | .
CCOc1ccccc1CNCCNCC(C)O (stereo not drawn) | 3 | 0 | 0 | 10 | i | 1 | .
COc1ccc(CN2C(=O)C(CC(=O)NCCCCc3ccccc3)CC(C(=O)N(C)C)=C2C)cc1 (stereo not drawn) | -1 | -4 | 0 | 0 | i | 1 | .
CCC[C@H]1[C@@H](NC(=O)c2ccc(C)cc2)CC[C@@]23CCCN2C(=O)CCC[C@@H]13 | 1 | -2 | . | 0 | . | . | .
CCOC(=O)c1ccc(-c2ccc(/C=N/NC(=O)CN(c3ccccc3Cl)S(C)(=O)=O)o2)cc1 | 2 | -3 | -1 | 2 | + | 0 | i
COC(=O)CSC1=C(C#N)C(c2ccc(Cl)cc2)C(C(=O)OC)C(=O)N1 (stereo not drawn) | 23* | 1 | 1 | 11 | i | 0 | .
CO/N=C/C(=N\Nc1ccccc1)C(=O)c1ccccc1 | -3 | -1 | -1 | -3 | i | 2 | .
Cc1cc2nc(-c3nnnn3-c3c(C)cccc3C)c(=O)[nH]c2cc1C | 2 | 4 | -13 | -2 | + | . | i
CC1Oc2ccccc2C=C1/C=N/NC(=O)c1ccccc1 (stereo not drawn) | -3 | 2 | 3 | 3 | . | -2 | .
CC(C)CN(C(=O)CN(C)CC(=O)Nc1ccc(Cl)c(C(F)(F)F)c1)c1c(N)n(CC(C)C)c(=O)[nH]c1=O | 7 | 1 | 1 | -5 | i | 2 | .
COc1ccc(-c2cc(C(F)(F)F)nc(-n3ccnc3)n2)cc1 | 2 | 6 | 0 | 2 | + | -4 | i
O=C(Nc1ccccn1)c1ccc2c(=O)n3c(nc2c1)CCCCC3 | 21* | 9 | 0 | 10 | i | 5 | .
CCc1ccc2cc(F)cc(F)c2n1 | 1 | -3 | -1 | -1 | i | -1 | .
COc1ccc(CN2CCC(CNC(=O)NCc3ccccc3)CC2)cc1 | 1 | -3 | 0 | 2 | . | . | .
